Measurements as given in PubChem BioAssay (Tox21).
Results filed as inconclusive are left out. Where a structure was tested more than once in an assay, its records may differ in their call. Activity calls are given as the source filed them. Calls come from the whole dose curve; as a rule, active = well fitted cell-killing curve with a large enough effect in the repeat runs; inconclusive = weak or mixed curves; inactive = flat fitted curve, though single readings scatter.
% is set by controls: 0 for no effect and ±100 for the full control effect; potency is the fitted concentration of half-maximal effect.

Assay: qHTS assay to identify small molecule antagonists of the estrogen related receptor (ERR) signaling pathway from Tox21 library - cell viability counter screen (AID 1224834); note: nearly all actives have a fitted effect of over 30% in size
Conditions: ERR reporter cells viability, CellTiter-Fluor, 17.5 h; series mostly up to 92.4 µM; viability change, negative = cytotoxic: at the top concentration
From the text: National Center for Advancing Translational Sciences [NCATS]
NIH Chemical Genomics Center [NCGC]
U.S. Environmental Protection Agency [EPA]
National Institutes of Environmental Health Sciences [NIEHS]
National Toxicology Program [NTP]
U.S. Food and Drug Administration [FDA]
Estrogen related receptors (ERRs), the first orphan nuclear receptors discovered, play an important role in the control of cellular energy metabolism. ERRs are required for high-energy production in response to the environmental challenges. ERR-alpha was also identified as an adverse marker for breast cancer progression; ERR-alpha-positive tumors have a poor prognosis. To screen and to identify environmental compounds that perturb the ERR signaling pathways could provide valuable information for potential therapeutic or preventive measures in the treatment of metabolic disease. To differentiate true ERR antagonists or agonist from cytotoxic substances, the assay is multiplexed with cell viability assay.
Tox21 Assay Protocol Summary:
The ERR cells were dispensed at 2,000 cells/5 ul/well in 1536-well white plates using a Multidrop dispenser. After the assay plates were incubated at a 37 C/5% CO2 incubator for 6 hours, 23 nL of compounds dissolved in DMSO, positive and negative controls or DMSO only was transferred to the assay plate by a pin tool. The plates were incubated at 37 C for 17.5 hours. 1 ul/well of CellTiter-Fluor reagent was added into the assay plates using a Flying Reagent Dispenser. After 30-minute incubation at 37 C/5% CO2, the fluorescence intensity in the plates was measured using a ViewLux plate reader.
For `CN=C(N)NC(=O)Nc1c(C)cccc1C`, the “viability change, negative = cytotoxic” value was 5.74% [at 42.5 µM] (inactive). With `CC(=O)C(=O)CC(C)C` the “viability change, negative = cytotoxic” value was 5.13% (inactive). With `CCN(CC)C(=O)N1CCN(C)CC1` the “viability change, negative = cytotoxic” value was 4.51% [at 42.5 µM] (inactive). For `O=C(O)CCCc1c[nH]c2ccccc12`, the “viability change, negative = cytotoxic” value was 7.07% (inactive). For `C[C@H](CS)C(=O)N1CCC[C@H]1C(=O)O`, the “viability change, negative = cytotoxic” value was 3.65% [at 42.5 µM] (inactive). For `N[C@@H](Cc1cc(I)c(O)c(I)c1)C(=O)O`, the “viability change, negative = cytotoxic” value was -0.689% [at 42.5 µM] (inactive). For `O=S(=O)(Cl)c1c(Cl)cccc1Cl`, the “viability change, negative = cytotoxic” value was 3.29% (inactive). In the case of `CN1CCCN(C(c2ccccc2)c2ccc(Cl)cc2)CC1` (stereo not given), the Potency is reported as 29.8 µM (active). With `CCO[Si](C)(CCCOCC1CO1)OCC` (stereo not given) the “viability change, negative = cytotoxic” value was 1.25% (inactive). In the case of `CNC1CCCN(c2c(F)cc3c(=O)c(C(=O)O)cn(C4CC4)c3c2OC)C1` (stereo not given), the “viability change, negative = cytotoxic” value is reported as 3.17% [at 42.5 µM] (inactive). With `CCCCCCCC(=O)OCCCCCC` the “viability change, negative = cytotoxic” value was -3.95% (inactive). For `C[C@@H]1[C@H](O)[C@@H](C)/C=C/C=C\C=C\C=C\C=C\C=C\C=C\[C@H](O[C@@H]2O[C@H](C)[C@@H](O)[C@H](N)[C@@H]2O)C[C@@H]2O[C@](O)(C[C@@H](O)C[C@@H](O)[C@H](O)CC[C@@H](O)C[C@@H](O)CC(=O)O[C@H]1C)C[C@H](O)[C@H]2C(=O)O` (stereo in doubt), the Potency was 61.1 µM (active). In the case of `CCCCOC(=O)CCCCC(=O)OCCCC`, the “viability change, negative = cytotoxic” value is reported as 6.01% (inactive). With `COc1ccc2nc(S(=O)Cc3ncc(C)c(OC)c3C)[nH]c2c1` (stereo not given) the Potency was 53.8 µM (active) and inactive. With `CC(=O)Oc1cccc(O)c1` the “viability change, negative = cytotoxic” value was 6.02% [at 42.5 µM] (inactive). For `CCCCOCCOC(=O)c1cccnc1`, the “viability change, negative = cytotoxic” value was 10.2% [at 42.5 µM] (inactive). For `CS(=O)(=O)c1ccc([C@@H](C[C@H]2CCC(=O)C2)C(=O)Nc2cnccn2)cc1Cl`, the “viability change, negative = cytotoxic” value was 2.07% (inactive). For `O=[N+]([O-])c1ccc2ncccc2c1`, the “viability change, negative = cytotoxic” value was 2.16% (inactive). For `CCC(C)(C)C(=O)O`, the “viability change, negative = cytotoxic” value was 5.01% (inactive). For `CC(C)(C)S`, the “viability change, negative = cytotoxic” value was 5.82% (inactive). With `COc1ccc(CCN(C)CCCN2CCc3cc(OC)c(OC)cc3CC2=O)cc1OC` the “viability change, negative = cytotoxic” value was 4.38% [at 42.5 µM] (inactive). In the case of `COc1cc(NS(=O)(=O)c2ccc(N)cc2)nc(C)n1`, the “viability change, negative = cytotoxic” value is reported as 7.22% [at 42.5 µM] (inactive). With `CCCCCCCCCCCCCCCCCC(=O)OCC(CC)CCCC` (stereo not given) the “viability change, negative = cytotoxic” value was -3.56% (inactive). With `CCCOC(=O)c1c(Cl)c(Cl)c(Cl)c(Cl)c1C(=O)OCCC` the “viability change, negative = cytotoxic” value was 1.48% (inactive). In the case of `CC(C)N=C=NC(C)C`, the “viability change, negative = cytotoxic” value is reported as 0.444% (inactive). With `CC(C)COC(=O)c1ccc(O)cc1` the “viability change, negative = cytotoxic” value was -9.3% (inactive). For `O=C(O)/C=C/c1ccc(O)c(O)c1`, the “viability change, negative = cytotoxic” value was -1.95% (inactive). With `O=C(O)c1cccc(Oc2ccccc2)c1` the “viability change, negative = cytotoxic” value was 4.63% (inactive). With `CCOC(=O)Oc1ccc(CCNC(=O)[C@H](CCSC)NC(C)=O)cc1OC(=O)OCC` the “viability change, negative = cytotoxic” value was -3.13% [at 42.5 µM] (inactive). In the case of `CC(C)COC(=O)COc1cc(Cl)c(Cl)cc1Cl`, the “viability change, negative = cytotoxic” value is reported as 2.39% (inactive). In the case of `CC(=O)C(C)=O`, the “viability change, negative = cytotoxic” value is reported as 4.02% (inactive). With `Cc1ccc(Nc2c(F)cccc2Cl)c(CC(=O)O)c1` the “viability change, negative = cytotoxic” value was 0.421% [at 42.5 µM] (inactive). For `CC(CO)(CO)C(=O)O`, the “viability change, negative = cytotoxic” value was 0.315% (inactive). With `CC(C)(C)NCC(O)COc1cccc2c1C[C@H](O)[C@H](O)C2` (stereo not given in full) the “viability change, negative = cytotoxic” value was -0.154% [at 42.5 µM] (inactive). With `C/C(C=O)=C\c1ccccc1` the “viability change, negative = cytotoxic” value was 0.717% (inactive). With `CC(=O)NNC(C)=O` the “viability change, negative = cytotoxic” value was -2.13% (inactive). With `CC(=O)OCC(C)C` the “viability change, negative = cytotoxic” value was -4.32% (inactive). With `COc1cc(OC)c2ccc(=O)oc2c1` the “viability change, negative = cytotoxic” value was 1.91% (inactive). In the case of `CCCCCc1ccco1`, the “viability change, negative = cytotoxic” value is reported as -1.38% [at 42.5 µM] (inactive). With `CCN(CC)c1ccc(C(=C2C=CC(=[N+](CC)CC)C=C2)c2ccc(S(=O)(=O)O)cc2S(=O)(=O)[O-])cc1` the Potency was 21.7 µM (active).
